Source: PubChem BioAssay AID1159580 (chemical genetic matrix, 2015)
Out of some 5,500 compounds screened, about 2,000 (36%) were called active. About 18% were inconclusive and are not listed. No stated cut-off is given here; in the data, active means normalized growth mostly below about 0.91 (no sharp cut-off); inconclusive means no clear call, values can overlap the other calls; inactive means mostly above about 0.92. The list shows a part of the results.

Test: chemical genetic growth profiling, strain panel (AID 1159580);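 further: tested at 20 µM; growth read once vehicle control cultures reached saturation at 30 °C; 1 = growth at the plate median or of vehicle wells; lower values mean less growth of the strain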
Conditions: S. cerevisiae deletion strains, growth OD

Measured: normalized growth

OC(Cn1cncn1)(Cn1cncn1)c1ccc(F)cc1F
active: locus YDR137W, strain rgp1, hits give low values 0.508
inactive: locus YAL013W, strain DEP1, hits give low values 0.968 | locus YAL021C, strain ccr4, hits give low values 0.972 | locus YAL026C, strain drs2, hits give low values 0.911 | locus YAL030W, strain snc1, hits give low values 1 | locus YBL061C, strain skt5, hits give low values 0.995 | locus YBR009C, strain hhf1, hits give low values 0.998 | locus YBR021W, strain FUR4, hits give low values 0.936 | locus YBR023C, strain chs3, hits give low values 1.01 | locus YBR171W, strain sec66, hits give low values 0.971 | locus YBR229C, strain ROT2, hits give low values 1 | locus YBR231C, strain swc5, hits give low values 0.981 | locus YBR279W, strain paf1, hits give low values 1 | locus YCL011C, strain gbp2, hits give low values 1.01 | locus YCL016C, strain dcc1, hits give low values 0.987 | locus YCL029C, strain bik1, hits give low values 0.984 | locus YCL061C, strain MRC1, hits give low values 0.987 | locus YCL069W, strain vba3, hits give low values 1 | locus YCR088W, strain abp1, hits give low values 1.01 | locus YDL005C, strain med2, hits give low values 0.966 | locus YDL035C, strain GPR1, hits give low values 0.991 | locus YDL040C, strain nat1, hits give low values 1 | locus YDL074C, strain BRE1, hits give low values 1.03 | locus YDL101C, strain DUN1, hits give low values 0.993 | locus YDL134C, strain PPH21, hits give low values 1 | locus YDL185W, strain tfp1, hits give low values 0.948 | locus YDL192W, strain arf1, hits give low values 0.998 | locus YDR001C, strain nth1, hits give low values 1.01 | locus YDR069C, strain doa4, hits give low values 0.971 | locus YDR101C, strain arx1, hits give low values 1 | locus YDR150W, strain NUM1, hits give low values 0.985 | locus YDR159W, strain sac3, hits give low values 0.956 | locus YDR162C, strain NBP2, hits give low values 0.971 | locus YDR195W, strain ref2 1.1 | locus YDR297W, strain sur2, hits give low values 1 | locus YDR318W, strain mcm21, hits give low values 0.986 | locus YDR334W, strain swr1, hits give low values 0.996 | locus YDR335W, strain msn5, hits give low values 1.01 | locus YDR388W, hits give low values 1 | locus YDR392W, strain spt3, hits give low values 0.853 | locus YDR502C, strain sam2, hits give low values 0.992 | locus YEL003W, strain gim4, hits give low values 0.999 | locus YEL037C, strain rad23, hits give low values 1 | locus YEL061C, strain CIN8 (second series), hits give low values 1.01 | locus YEL061C, strain CIN8, hits give low values 0.993 | locus YER015W, strain faa2, hits give low values 1.01 | locus YER016W, strain bim1, hits give low values 1 | locus YER110C, hits give low values 0.974 | locus YER111C, strain swi4, hits give low values 0.999 | locus YER155C, strain BEM2 (second series), hits give low values 0.99 | locus YER155C, strain BEM2, hits give low values 1 | locus YER167W, strain BCK2, hits give low values 1.01 | locus YFR010W, strain ubp6, hits give low values 0.982 | locus YGL078C, strain dbp3, hits give low values 0.997 | locus YGL086W, strain mad1, hits give low values 0.997 | locus YGL167C, strain pmr1, hits give low values 1 | locus YGL173C, strain kem1, hits give low values 1.01 | locus YGL227W, strain vid30, hits give low values 1.01 | locus YGL240W, strain doc1, hits give low values 0.995 | locus YGL248W, strain PDE1, hits give low values 1.02 | locus YGL253W, strain hxk2, hits give low values 0.99 | locus YGR078C, strain PAC10, hits give low values 1.02 | locus YGR135W, strain pre9, hits give low values 0.979 | locus YGR252W, strain gcn5, hits give low values 1 | locus YHR013C, strain ard1, hits give low values 0.957 | locus YHR027C, strain rpn1, hits give low values 1.01 | locus YHR030C, strain SLT2, hits give low values 0.987 | locus YHR079C, strain IRE1 (second series), hits give low values 0.985 | locus YHR094C, strain hxt1, hits give low values 1.01 | locus YHR129C, strain ARP1, hits give low values 1 | locus YHR142W, strain chs7, hits give low values 1 | locus YHR200W, strain rpn10, hits give low values 0.961 | locus YIL066C, strain RNR3, hits give low values 1 | locus YIL073C, strain SPO22, hits give low values 0.943 | locus YIL125W, strain kgd1, hits give low values 1.01 | locus YIR030C, strain dcg1, hits give low values 0.997 | locus YJL092W, strain hpr5, hits give low values 0.998 | locus YJL095W, strain BCK1 (second series), hits give low values 1 | locus YJL095W, strain BCK1, hits give low values 1.07 | locus YJL115W, strain asf1, hits give low values 0.996 | locus YJL129C, strain trk1, hits give low values 1.06 | locus YJL134W, strain LCB3, hits give low values 0.994 | locus YJL154C, strain vps35, hits give low values 1.01 | locus YJL164C, strain tpk1, hits give low values 0.992 | locus YJL166W, strain qcr8, hits give low values 1 | locus YJL168C, strain set2, hits give low values 0.992 | locus YJL187C, strain SWE1 (second series), hits give low values 1.03
